Source: PubChem BioAssay (NCI)
This is part of a sample that, as a whole, favours compounds with a hit. Of some 79,000 tested, about 15% had one in any assay. Cut-off read from the data, not from the text of the source: active = growth inhibition above about 70%; inactive = the rest.

Experiments:
[1] = NCI Yeast Anticancer Drug Screen. Data for the rad50 strain (AID 155);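 note: 0% = growth of vehicle-only cultures of the same strain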; conditions: S. cerevisiae rad50 strain growth inhibition; at 50.0 µM; hits give high values
Summary of the method: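 Genetically altered yeast (DNA repair pathway); compound treatment; growth inhibition vs vehicle ctrl.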

[2] = NCI Yeast Anticancer Drug Screen. Data for the mec2-1 strain (AID 157); conditions: S. cerevisiae mec2-1 strain, at 50.0 µM, hits give high values
Summary of the method: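 Compounds were applied to mec2-1 yeast cells. Their growth was then compared with that of vehicle-treated cultures to give growth inhibition.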

[3] = NCI Yeast Anticancer Drug Screen. Data for the sgs1 mgt1 strain (AID 161);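 note: 0% = growth of cultures given vehicle only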; conditions: S. cerevisiae sgs1 mgt1 strain, at 50.0 µM, hits give high values
Summary of the method: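 This yeast growth screen uses a strain with defined DNA-repair lesions; compound-treated growth is compared with vehicle-treated growth.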

[4] = NCI Yeast Anticancer Drug Screen. Data for the cln2 rad14 strain (AID 165);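 note: 0% = growth equal to vehicle treated cultures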; conditions: S. cerevisiae cln2 rad14 strain, at 50.0 µM, hits give high values
Summary of the method: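 Strain: cln2 rad14 yeast, altered in cell cycle control and DNA damage repair. Read-out: growth inhibition vs vehicle.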

[5] = NCI Yeast Anticancer Drug Screen. Data for the bub3 strain (AID 167); conditions: S. cerevisiae bub3 mutant strain, at 50.0 µM, hits give high values
Summary of the method: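 Yeast carrying a defined mutation is treated with each compound, and growth is compared with that of vehicle-exposed cells to give inhibition.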

[6] = NCI Yeast Anticancer Drug Screen. Data for the mlh1 rad18 strain (AID 175); conditions: S. cerevisiae mlh1 rad18 strain growth inhibition; at 50.0 µM; hits give high values
Summary of the method: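 A repair-deficient yeast strain is exposed to test compound, and growth is scored relative to vehicle-treated controls.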

Measured: growth inhibition

COc1ccc(C2OC2C(=O)c2ccccc2)cc1 (stereo not drawn)
inactive: [1] 6.75% | [2] 0.7% | [3] 19.4% | [4] -14.2% | [5] 12.3% | [6] -1.25%

O=[N+]([O-])c1ccc(NC(=S)Nc2ccc([N+](=O)[O-])cc2)cc1
inactive: [1] 5.05% | [2] -17.6% | [3] -1.1% | [4] -25.8% | [5] 5.7% | [6] 2.75%

O=C1CSC(c2ccc(F)cc2)N1c1nncs1 (stereo not drawn)
inactive: [1] 5.2% | [2] 3.65% | [3] 9.7% | [4] 3.6% | [5] 31.6% | [6] 7.45%

CCC1(CCC(C)C)C(=O)NC(=Nc2ccccc2)N(c2ccccc2)C1=O (stereo not drawn)
inactive: [1] 18.7% | [2] 7.95% | [3] -0.65% | [4] 1.55% | [5] 4.45% | [6] 10.1%

CCN(CC)CC1CCCCN1 (stereo not drawn)
inactive: [1] -10.1% | [2] -15.7% | [3] 1.95% | [4] 29.6% | [5] 1.4% | [6] 2.55%

O=C(/C=C/c1ccccc1)Nc1ccccc1C(F)(F)F
inactive: [1] 4.45% | [2] 9.05% | [3] 0.7% | [4] -3.7% | [5] 12.6% | [6] 18.2%

CCOC(=O)c1ccc(NC(=O)Nc2ccc(F)c([N+](=O)[O-])c2)cc1
inactive: [1] 7.3% | [2] 46.1% | [3] 46.5% | [4] 7% | [5] 28.9% | [6] 23.6%

N=C(N)C=O
inactive: [1] -12.4% | [2] 0.3% | [3] 5.45% | [4] 0.05% | [5] 1.45% | [6] -7.95%

CN1C2CC(=O)CC1[C@@H]1OC(c3ccccc3)O[C@H]21 (stereo partly drawn)
inactive: [1] 6.65% | [2] -3.25% | [3] -15.4% | [4] 27.9% | [5] 17.6% | [6] 19.5%

CC1CCC(C(C)C)C(OS(=O)(=O)c2ccccc2)C1 (stereo not drawn)
inactive: [1] 0.1% | [2] -26.7% | [3] -10.4% | [4] 17.3% | [5] 11.6% | [6] 1.8%

CC1=CC(=O)C(C(C)C)CC1 (stereo not drawn)
inactive: [1] 1.1% | [2] -1.05% | [3] -11.1% | [4] -43% | [5] -7.75% | [6] -0.35%

Nc1cccc(OCC2CCCN3CCCCC23)c1 (stereo not drawn)
inactive: [1] 20% | [2] -17.9% | [3] 4.9% | [4] 2.45% | [5] 6.05% | [6] -64.8%

Cc1cc(C)c2c(-c3ccccc3)cc(=O)[nH]c2c1
inactive: [1] -33% | [2] -16.1% | [3] -29.4% | [4] -3.55% | [5] -33.7% | [6] -51.1%

C(=C\c1cc(CCc2nc3ccccc3[nH]2)[nH]n1)/c1ccccc1
inactive: [1] -4.4% | [2] -16.5% | [3] -12.3% | [4] 22.6% | [5] -4.25% | [6] -15.2%

CC[N+](CC)(CC)CCO
inactive: [1] -11.6% | [2] -23.6% | [3] -10.9% | [4] 20.7% | [5] -11.5% | [6] -18.5%

Cc1ccc2c(ccc3nnc(C)n32)c1
inactive: [1] 9.15% | [2] 4.05% | [3] 4.65% | [4] -2.95% | [5] 2.75% | [6] 10.8%

CN(C)c1ccc(C(=C2C=CC(=[N+](C)C)C=C2)c2c(O)c(S(=O)(=O)[O-])cc3cc(S(=O)(=O)O)ccc23)cc1
inactive: [1] 1.4% | [2] -21.5% | [3] -41.5% | [4] 15.1% | [5] -14.6% | [6] 27.1%

N#Cc1cccc2c(S(=O)(=O)O)cccc12
inactive: [1] -12.9% | [2] 4.5% | [3] 11.6% | [4] -17.3% | [5] -2.85% | [6] -10.8%

Cc1ccccc1N=Nc1c(O)n(-c2ccccc2)c(=S)n(-c2ccccc2)c1=O
inactive: [1] 43.5% | [2] 0.9% | [3] 28.6% | [4] -18.9% | [5] 2.2% | [6] 14.4%

NC(=O)C(Cc1ccc(O)cc1)NC(=O)c1cccnc1 (stereo not drawn)
inactive: [1] -7.3% | [2] 0.7% | [3] -0.95% | [4] -2.05% | [5] -9.05% | [6] 4.35%

Cc1ccc(S(=O)(=O)NN=C2CCCCCCCCCCC2)cc1
inactive: [1] -8.35% | [2] -21.4% | [3] -7.75% | [4] 7.45% | [5] 9.05% | [6] -1.8%

COCCc1c2ccccc2cc2ccccc12
inactive: [1] 24.9% | [2] 3.2% | [3] 10.4% | [4] 7.65% | [5] -22.1% | [6] 17.8%

OC1COC2CC(Nc3ccccn3)OC12 (stereo not drawn)
inactive: [1] -36.8% | [2] -41.2% | [3] -15.8% | [4] 0% | [5] -10.2% | [6] -13.6%

Cc1ccc2[nH]c(-c3ccccc3)cc2c1
inactive: [1] -1.85% | [2] -21.6% | [3] -10.6% | [4] -27.8% | [5] -8.15% | [6] -9.8%

Cc1no[n+]([O-])c1C(=O)NN
inactive: [1] 6.35% | [2] 6.6% | [3] -14.3% | [4] -46.8% | [5] -20.1% | [6] -12.4%

O=C(Nc1cc(C(F)(F)F)ccc1Cl)C(=O)C(C(=O)c1ccc2ccccc2c1)C1OC(=O)c2ccccc21 (stereo not drawn)
inactive: [1] 35% | [2] 24.4% | [3] 19.6% | [4] 20.3% | [5] 30.9% | [6] 55.5%

C[C@@H]1CN[C@@H](C)CN1
inactive: [1] -35.2% | [2] -30.3% | [3] -17.4% | [4] -8.25% | [5] -0.6% | [6] 3.8%

Cc1ccc(S(=O)(=O)N2CCCC(=O)c3ccccc32)cc1
inactive: [1] -12.4% | [2] 14.4% | [3] -12.9% | [4] 9.35% | [5] 12.1% | [6] 11.3%

COc1ccc(-c2cc3c(c4cc(OC)ccc24)C(=O)OC3=O)cc1
inactive: [1] -29.1% | [2] -5.1% | [3] 20.6% | [4] 1% | [5] 4.4% | [6] -15.1%

Cc1ccc(S(=O)(=O)N/N=C/c2cc([N+](=O)[O-])cc(I)c2O)cc1
inactive: [1] 2.35% | [2] -3.6% | [3] -4.5% | [4] -50.4% | [5] -10.6% | [6] 4.2%

CC(=O)n1cc2cc([N+](=O)[O-])ccc2n1
inactive: [1] -13.4% | [2] -13.6% | [3] -1.15% | [4] -91.8% | [5] -1% | [6] -17.1%

N#CCC(=O)N/N=C1\C(=O)N(c2ccc(Cl)cc2)C(=O)C(=O)C1c1nc2ccccc2o1 (stereo not drawn)
inactive: [1] 22.4% | [2] -11.8% | [3] 0.4% | [4] 16.5% | [5] 1.35% | [6] 8.45%

CSC(=N\N=C(/C)c1ccc(Br)cc1)/N=C/N(C)C
inactive: [1] 46.2% | [2] 23.2% | [3] 55.5% | [4] 19% | [5] 28.1% | [6] 31.7%

O=C(Nc1ccccc1)OCC#CCOC(=O)Nc1ccccc1
inactive: [1] 27.4% | [2] 11.7% | [3] 17.6% | [4] -60.5% | [5] 2.45% | [6] 11%

O=C(O)CSc1c(Cl)c(=O)oc2ccc(Cl)cc12
inactive: [1] 30.3% | [2] -6.6% | [3] 20.2% | [4] -2% | [5] 17% | [6] 43.9%

COc1cccc(-c2cc(=O)c3cc(Cl)cnc3[nH]2)c1
inactive: [1] 5.35% | [2] 2.7% | [3] 4.2% | [4] 31.1% | [5] 11.8% | [6] 5.1%

O=C1c2ccccc2-c2nc(/C=C/c3ccccc3)cc3c2c1nc1ccccc13
inactive: [1] 10.2% | [2] 6.2% | [3] 8.6% | [4] 7% | [5] -9.5% | [6] -0.25%

O=C(C1SCCCS1)N(O)c1ccccc1OCc1ccccc1
inactive: [1] -3.85% | [2] -37.6% | [3] -22.8% | [4] -14.5% | [5] 0.95% | [6] -19.8%
